The source of these data is PubChem BioAssay (NCATS).

A short description of experiment [1]: qHTS profiling of the MIPE4 collection as inhibitors of Plasmodium falciparum (3D7) proliferation (AID 743344).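 Note: scaled between DMSO vehicle wells and 0.29 µM artemisinin as full inhibition.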 The conditions noted are these: P. falciparum 3D7 in erythrocytes, SYBR Green DNA fluorescence, 72 h; at 28.5 µM unless noted. An outline of the steps: (§1)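 Erythrocytes infected with P. falciparum (0.3% parasitemia, 2.5% hematocrit) incubated with compounds 72 h at 37 C, 5% CO2. Lysis with saponin/Triton buffer containing SYBR Green I, overnight at room temperature in the dark; DNA fluorescence (485/535 nm) normalised to 0.29 uM artemisinin and DMSO.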
For orientation: qHTS replaces the single test concentration by a dilution series.

The nature of experiment [2]: qHTS profiling of the MIPE4 collection as inhibitors of Plasmodium falciparum (DD2) proliferation (AID 743345). As to conditions: P. falciparum Dd2 in erythrocytes, SYBR Green DNA, 72 h; at 28.5 µM unless noted. The method, boiled down: as §1
The nature of experiment [3]: qHTS profiling of the MIPE4 collection as inhibitors of Plasmodium falciparum (HB3) proliferation (AID 743347).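 Note: plate controls were DMSO vehicle wells for no effect and artemisinin wells for full effect.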 As to conditions: P. falciparum HB3 in erythrocytes, SYBR Green DNA, 72 h; at 28.5 µM unless noted. The method, boiled down: as §1
Experiment [4] in a line: High-throughput drug toxicity screening in the BPDCN cell line Gen2.2 (AID 1224824).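 Note: cells exposed to compounds for 48 h before reading.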 The conditions noted are these: Gen2.2 BPDCN cells; at 45.8 µM (top of the series) unless noted. The method, boiled down: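 Gen2.2, 500 cells/well, phenol red-free RPMI/10% FBS/Pen-Strep; 48 h cpd, 37 °C/5% CO2; CTG lum, 15 min RT. Norm: DMSO = 100%, bortezomib 9.2 uM final = 0%.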
Experiment [5] is described as follows: High-throughput drug toxicity screening in the BPDCN cell line Cal-1 (AID 1224825). The conditions noted are these: Cal-1 BPDCN cell viability, qHTS; at 45.8 µM (top of the series) unless noted. The method, boiled down:
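Cal-1 cells, 500 per well in phenol-red-free RPMI with 10% FBS, exposed to compounds for 48 hours at 37C, 5% CO2. Viability read by CellTiter-Glo luminescence; percent activity normalized to DMSO (100%) and 9.2 uM bortezomib final (0%).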

The nature of experiment [6]: qHTS profiling of the MIPE4 collection as inhibitors of Plasmodium falciparum (DD2) proliferation (Rep 2) (AID 743346). As to conditions: P. falciparum Dd2 in erythrocytes, SYBR Green DNA, 72 h; at 28.5 µM unless noted. An outline of the steps: as §1
Experiment [7] is described as follows: qHTS profiling for inhibitors of Plasmodium falciparum (3D7) proliferation (AID 743322).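 Note: infected erythrocytes exposed to compound for 72 h before lysis; 100% = DMSO vehicle wells and 0% = 0.29 µM artemisinin.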 The conditions noted are these: P. falciparum 3D7 proliferation; at 28.7 µM (top of the series). An outline of the steps:
as §1

A short description of experiment [8]: qHTS profiling for inhibitors of Plasmodium falciparum (DD2) proliferation (AID 743323). As to conditions: lower = more inhibition; at 28.7 µM (top of the series). The method, boiled down: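 SYBR Green fluorescence (ex 485, em 535 nm) of lysed cultures gives parasite DNA content; wells normalized to artemisinin (0.29 uM) and DMSO controls. Infected red cells: 0.3% parasitemia, 2.5% hematocrit, 72 h, 37 C.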

Experiment [9] can be described thus: qHTS profiling for inhibitors of Plasmodium falciparum (HB3) proliferation (AID 743324).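 Note: 100% = DMSO vehicle wells and 0% = artemisinin-treated control wells.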 As to conditions: Plasmodium falciparum HB3 blood-stage proliferation; at 28.7 µM (top of the series). An outline of the steps:
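P. falciparum HB3 grown in erythrocytes (0.3% parasitemia, 2.5% hematocrit final) with compound for 72 h at 37 C, 5% CO2. Parasite DNA detected by SYBR Green after saponin/triton lysis overnight; normalized to 0.29 uM artemisinin and DMSO.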

Turning to `Cn1c2ccccc2c2c3c(c4c5ccccc5n(CCC#N)c4c21)CNC3=O`, the parasite growth, % of DMSO control in experiment [1] turned out to be 16%. For the same compound, the parasite growth remaining, % of DMSO control (lower = more inhibition) in experiment [2] was found to be 7.7%. For the same compound, the growth, % of control in experiment [3] was determined as 54.6%. The cell viability, % of control (lower = more cytotoxic) in [4] came to 12.7%. The viability (% of control) in [5] is 15.7%.
As to `CCN(CC)CCNC(=O)c1ccc2nc(-c3ccccc3)c(-c3ccc(CN4CCC(n5c(=O)[nH]c6ccccc65)CC4)cc3)nc2c1`, the parasite growth, % of DMSO control in experiment [1] amounted to 4.56%. Also, in experiment [2], the parasite growth remaining, % of DMSO control (lower = more inhibition) amounted to 5.78%. Moreover, the parasite growth, % of control (lower = inhibition) in [6] amounted to 19.4%. Besides, in [3], the growth, % of control amounted to 8.22%. In addition, in experiment [4], the cell viability, % of control (lower = more cytotoxic) was determined as 1.68%. In experiment [5], the viability (% of control) turned out to be 0.965%.
`Cc1ccc(CN2CCNCC2)cc1NC(=O)CNc1ccc(F)c(F)c1` returned a parasite growth, % of DMSO control in experiment [1] of 55.3%. Moreover, in [2], the parasite growth remaining, % of DMSO control (lower = more inhibition) turned out to be 103%. This compound displayed a parasite growth, % of control (lower = inhibition) in experiment [6] of 63%. Moreover, the growth, % of control in [3] stood at 60.8%. Moreover, the cell viability, % of control (lower = more cytotoxic) in experiment [4] stood at 124%. In experiment [5], the viability (% of control) worked out at 103%.
Take `Nc1ncnc2c1c(-c1cnc3[nH]ccc3c1)nn2C1CCCC1`: the parasite growth, % of DMSO control in [1] came to 6.52%. Moreover, in experiment [2], the parasite growth remaining, % of DMSO control (lower = more inhibition) was 8.6%. Further, the parasite growth, % of control (lower = inhibition) in experiment [6] was determined as 8.28%. For the same compound, the growth, % of control in experiment [3] stood at 2.85%. The cell viability, % of control (lower = more cytotoxic) in experiment [4] was determined as 7.53%. Further, the viability (% of control) in experiment [5] is 3.58%.
Regarding `CC(=O)OCCN1C(=O)c2c(C)nc3ccc(S(=O)(=O)N4CCOCC4)cc3c2C1=O`, the remaining parasite growth % (stronger effect = lower value) in experiment [7] turned out to be 96.2%. Also, the activity, percent of control in experiment [8] is 97.6%. For the same compound, the remaining proliferation (% of control), lower = more inhibition in [9] turned out to be 103%. This compound also had a parasite growth, % of DMSO control in [1] of 365%. Moreover, the parasite growth remaining, % of DMSO control (lower = more inhibition) in experiment [2] is 102%. In experiment [6], this compound returned a parasite growth, % of control (lower = inhibition) of 86.6%. In experiment [3], this compound gave a growth, % of control of 666%. In addition, the viability (% of control) in [5] is 47.9%.
On to `CN(C)c1nc(Cc2ccc(NC(=O)c3ccc4ccccc4c3)cc2)nc(Cl)c1CC(=O)O`, for which the parasite growth remaining, % of DMSO control (lower = more inhibition) in experiment [2] was found to be 87.6%. Further, the parasite growth, % of control (lower = inhibition) in [6] was 42.6%. Besides, the growth, % of control in experiment [3] worked out at 85.9%. In experiment [4], the cell viability, % of control (lower = more cytotoxic) is 90.6%. In addition, the viability (% of control) in experiment [5] worked out at 113%.
Consider `CC(C)c1cc(C(=O)N2Cc3ccc(CN4CCN(C)CC4)cc3C2)c(O)cc1O`, for which the parasite growth remaining, % of DMSO control (lower = more inhibition) in [2] amounted to 7.69%. The parasite growth, % of control (lower = inhibition) in [6] was found to be 9.28%. The compound further showed a growth, % of control in experiment [3] of 2.52%. Moreover, the cell viability, % of control (lower = more cytotoxic) in experiment [4] is 29.3%. Also, in [5], the viability (% of control) worked out at 15%.
Turning to `COC(=O)C1=C(C)NC(C)=C(C(=O)OCCN2CCN(C(c3ccccc3)c3ccccc3)CC2)C1c1cccc([N+](=O)[O-])c1` (stereo not drawn), in experiment [2], the parasite growth remaining, % of DMSO control (lower = more inhibition) came out at 45.6%. This compound yielded a parasite growth, % of control (lower = inhibition) in [6] of 43.1%. The compound further showed a growth, % of control in experiment [3] of 18.9%. In addition, the cell viability, % of control (lower = more cytotoxic) in [4] came out at 126%. For the same compound, in [5], the viability (% of control) came to 108%.
Compound `Cc1nc(Nc2n[nH]c3c2CN(C(=O)N[C@H](CN(C)C)c2ccccc2)C3(C)C)c2sccc2n1` returned a parasite growth, % of control (lower = inhibition) in experiment [6] of 9.85%. The cell viability, % of control (lower = more cytotoxic) in experiment [4] turned out to be 0.772%. For the same compound, the viability (% of control) in [5] was determined as 1.64%.
Take `CC(C)c1noc(N2CCC(COc3ccc(-c4ccc(S(C)(=O)=O)cc4)nc3)CC2)n1`: the parasite growth, % of DMSO control in experiment [1] was 22.7%. This compound also registered a growth, % of control in [3] of 20.9%. Besides, the cell viability, % of control (lower = more cytotoxic) in experiment [4] stood at 87.9%. For the same compound, the viability (% of control) in experiment [5] was 68.8%.
Compound `CNC(=O)c1ccc(-c2cnc3ncc(Cc4ccc5ncccc5c4)n3n2)cc1F` came in with a parasite growth, % of control (lower = inhibition) in experiment [6] of 37.1%. Moreover, in experiment [3], the growth, % of control stood at 10.4%. The cell viability, % of control (lower = more cytotoxic) in experiment [4] stood at 48.9%. For the same compound, the viability (% of control) in [5] stood at 92.3%.
Take `NC1(Cc2ccc(Cl)cc2)CCN(c2ncnc3[nH]ccc23)CC1`: the parasite growth remaining, % of DMSO control (lower = more inhibition) in [2] was found to be 31.6%. In experiment [3], the growth, % of control worked out at 5.59%. Also, in experiment [4], the cell viability, % of control (lower = more cytotoxic) came out at 12.2%. Further, in experiment [5], the viability (% of control) was 22.9%.
As to `Nc1ccn([C@@H]2O[C@H](CO)[C@H](O)C2(F)F)c(=O)n1`, the parasite growth, % of DMSO control in [1] stood at 19.5%. The compound further gave a parasite growth, % of control (lower = inhibition) in [6] of 8.03%. For the same compound, the growth, % of control in experiment [3] was 42.2%. For the same compound, in experiment [4], the cell viability, % of control (lower = more cytotoxic) was 144%. Also, in experiment [5], the viability (% of control) was determined as 11.1%.
In the case of `Cc1ccc(C(=O)Nc2ccc(CN3CCN(C)CC3)c(C(F)(F)F)c2)cc1C#Cc1cnc2cccnn12`, the remaining parasite growth % (stronger effect = lower value) in experiment [7] was -1.18%. Further, the activity, percent of control in experiment [8] is 0.143%. Also, in [9], the remaining proliferation (% of control), lower = more inhibition is -1.05%. In addition, the parasite growth, % of DMSO control in experiment [1] amounted to 6.07%. The parasite growth remaining, % of DMSO control (lower = more inhibition) in experiment [2] is 7.34%. In experiment [6], this compound had a parasite growth, % of control (lower = inhibition) of 13%. In experiment [5], the viability (% of control) was found to be 3.63%.
